Measured values published in PubChem BioAssay AID1159580 (chemical genetic matrix, 2015).
The campaign covered roughly 5,500 compounds. About 2,000 (36%) were called active. About 18% were inconclusive and are not listed. Cut-off read from the data, not from the text of the source: active = normalized growth mostly below about 0.91 (no sharp cut-off); inconclusive = no clear call, values can overlap the other calls; inactive = mostly above about 0.92. The list shows a part of the results.

Test: chemical genetic growth profiling, strain panel (AID 1159580);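 note: tested at 20 µM; growth read once vehicle control cultures reached saturation at 30 °C; 1 = growth at the plate median or of vehicle wells; lower values mean less growth of the strain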
Settings: growth OD

Measured: normalized growth

CC(=O)OC1CCC2C3CCc4cc(O)ccc4C3CCC12C (stereo unspecified)
active: S. cerevisiae deletion strains, locus YLR262C, strain YPT6 (second series), stronger effect = lower value 0.856 | S. cerevisiae deletion strains, locus YLR342W, strain FKS1, stronger effect = lower value 0.886 | S. cerevisiae deletion strains, locus YLR357W, strain rsc2, stronger effect = lower value 0.848 | S. cerevisiae deletion strains, locus YMR307W, strain GAS1, stronger effect = lower value 0.54 | S. cerevisiae deletion strains, locus YNL233W, strain BNI4, stronger effect = lower value 0.806 | S. cerevisiae deletion strains, locus YPL106C, strain sse1, stronger effect = lower value 0.848
inactive: S. cerevisiae deletion strains, locus YJR075W, strain HOC1, stronger effect = lower value 0.919 | S. cerevisiae deletion strains, locus YKL009W, strain mrt4, stronger effect = lower value 0.923 | S. cerevisiae deletion strains, locus YKL068W, stronger effect = lower value 1.01 | S. cerevisiae deletion strains, locus YKL085W, strain MDH1 (second series), stronger effect = lower value 0.98 | S. cerevisiae deletion strains, locus YKL085W, strain MDH1, stronger effect = lower value 0.98 | S. cerevisiae deletion strains, locus YKL160W, strain elf1, stronger effect = lower value 0.904 | S. cerevisiae deletion strains, locus YKL190W, strain CNB1, stronger effect = lower value 1.01 | S. cerevisiae deletion strains, locus YKR001C, strain vps1, stronger effect = lower value 0.977 | S. cerevisiae deletion strains, locus YKR026C, strain gcn3, stronger effect = lower value 0.998 | S. cerevisiae deletion strains, locus YKR091W, strain srl3, stronger effect = lower value 1 | S. cerevisiae deletion strains, locus YLL001W, strain dnm1, stronger effect = lower value 0.963 | S. cerevisiae deletion strains, locus YLL026W, stronger effect = lower value 0.996 | S. cerevisiae deletion strains, locus YLL041C, strain sdh2, stronger effect = lower value 1.02 | S. cerevisiae deletion strains, locus YLR027C, strain aat2, stronger effect = lower value 0.976 | S. cerevisiae deletion strains, locus YLR039C, strain RIC1, stronger effect = lower value 0.86 | S. cerevisiae deletion strains, locus YLR058C, strain SHM2, stronger effect = lower value 0.971 | S. cerevisiae deletion strains, locus YLR102C, strain apc9, stronger effect = lower value 1.02 | S. cerevisiae deletion strains, locus YLR113W, strain HOG1, stronger effect = lower value 0.918 | S. cerevisiae deletion strains, locus YLR221C, strain rsa3, stronger effect = lower value 0.949 | S. cerevisiae deletion strains, locus YLR258W, strain gsy2, stronger effect = lower value 0.978 | S. cerevisiae deletion strains, locus YLR262C, strain YPT6, stronger effect = lower value 0.832 | S. cerevisiae deletion strains, locus YLR268W, strain sec22, stronger effect = lower value 0.97 | S. cerevisiae deletion strains, locus YLR320W, strain mms22, stronger effect = lower value 0.922 | S. cerevisiae deletion strains, locus YLR330W, strain CHS5, stronger effect = lower value 1.02 | S. cerevisiae deletion strains, locus YLR342W, strain FKS1 (second series), stronger effect = lower value 0.891 | S. cerevisiae deletion strains, locus YLR370C, strain arc18, stronger effect = lower value 0.98 | S. cerevisiae deletion strains, locus YLR371W, strain rom2, stronger effect = lower value 1.01 | S. cerevisiae deletion strains, locus YLR384C, strain iki3, stronger effect = lower value 0.964 | S. cerevisiae deletion strains, locus YLR418C, strain cdc73, stronger effect = lower value 0.941 | S. cerevisiae deletion strains, locus YML016C, strain PPZ1, stronger effect = lower value 1 | S. cerevisiae deletion strains, locus YML032C, strain rad52, stronger effect = lower value 0.954 | S. cerevisiae deletion strains, locus YML120C, strain ndi1, stronger effect = lower value 0.98 | S. cerevisiae deletion strains, locus YML124C, strain tub3, stronger effect = lower value 1.01 | S. cerevisiae deletion strains, locus YMR058W, strain fet3, stronger effect = lower value 0.983 | S. cerevisiae deletion strains, locus YMR078C, strain ctf18, stronger effect = lower value 1.02 | S. cerevisiae deletion strains, locus YMR125W, strain sto1, stronger effect = lower value 0.927 | S. cerevisiae deletion strains, locus YMR129W, stronger effect = lower value 1.01 | S. cerevisiae deletion strains, locus YMR205C, strain PFK2, stronger effect = lower value 0.954 | S. cerevisiae deletion strains, locus YMR223W, strain ubp8, stronger effect = lower value 0.969 | S. cerevisiae deletion strains, locus YMR231W, strain pep5, stronger effect = lower value 1.01 | S. cerevisiae deletion strains, locus YMR263W, strain SAP30, stronger effect = lower value 0.919 | S. cerevisiae deletion strains, locus YNL067W, strain RPL9B, stronger effect = lower value 0.945 | S. cerevisiae deletion strains, locus YNL071W, strain lat1, stronger effect = lower value 0.994 | S. cerevisiae deletion strains, locus YNL153C, strain GIM3, stronger effect = lower value 0.891 | S. cerevisiae deletion strains, locus YNL183C, strain NPR1, stronger effect = lower value 0.885 | S. cerevisiae deletion strains, locus YNL209W, strain ssb2, stronger effect = lower value 0.982 | S. cerevisiae deletion strains, locus YNL248C, strain rpa49, stronger effect = lower value 0.975 | S. cerevisiae deletion strains, locus YNL250W, strain rad50, stronger effect = lower value 1.01 | S. cerevisiae deletion strains, locus YNL271C, strain bni1, stronger effect = lower value 1.02 | S. cerevisiae deletion strains, locus YNL298W, strain CLA4, stronger effect = lower value 0.973 | S. cerevisiae deletion strains, locus YNL307C, strain MCK1, stronger effect = lower value 1 | S. cerevisiae deletion strains, locus YNL322C, strain KRE1 (second series), stronger effect = lower value 0.973 | S. cerevisiae deletion strains, locus YNL322C, strain KRE1, stronger effect = lower value 0.963 | S. cerevisiae deletion strains, locus YNR049C, strain mso1, stronger effect = lower value 1.01 | S. cerevisiae deletion strains, locus YNR052C, strain pop2, stronger effect = lower value 1.01 | S. cerevisiae deletion strains, locus YOL006C, strain TOP1, stronger effect = lower value 0.942 | S. cerevisiae deletion strains, locus YOL012C, strain htz1 1.3 | S. cerevisiae deletion strains, locus YOL147C, strain pex11, stronger effect = lower value 1.02 | S. cerevisiae deletion strains, locus YOR001W, strain rrp6, stronger effect = lower value 0.966 | S. cerevisiae deletion strains, locus YOR061W, strain CKA2, stronger effect = lower value 1 | S. cerevisiae deletion strains, locus YOR069W, strain VPS5, stronger effect = lower value 1.01 | S. cerevisiae deletion strains, locus YOR070C, strain gyp1, stronger effect = lower value 0.989 | S. cerevisiae deletion strains, locus YOR080W, strain dia2, stronger effect = lower value 0.998 | S. cerevisiae deletion strains, locus YOR083W, strain WHI5, stronger effect = lower value 0.904 | S. cerevisiae deletion strains, locus YOR106W, strain vam3, stronger effect = lower value 0.94 | S. cerevisiae deletion strains, locus YOR136W, strain idh2, stronger effect = lower value 0.994 | S. cerevisiae deletion strains, locus YOR144C, strain elg1, stronger effect = lower value 1 | S. cerevisiae deletion strains, locus YOR184W, strain ser1, stronger effect = lower value 0.945 | S. cerevisiae deletion strains, locus YOR231W, strain MKK1, stronger effect = lower value 0.96 | S. cerevisiae deletion strains, locus YOR265W, strain rbl2, stronger effect = lower value 0.998 | S. cerevisiae deletion strains, locus YOR270C, strain vph1, stronger effect = lower value 0.924 | S. cerevisiae deletion strains, locus YOR290C, strain snf2, stronger effect = lower value 0.971 | S. cerevisiae deletion strains, locus YOR316C, strain cot1, stronger effect = lower value 1.02 | S. cerevisiae deletion strains, locus YPL051W, strain arl3, stronger effect = lower value 0.959 | S. cerevisiae deletion strains, locus YPL055C, strain LGE1, stronger effect = lower value 0.842 | S. cerevisiae deletion strains, locus YPL078C, strain atp4, stronger effect = lower value 0.91 | S. cerevisiae deletion strains, locus YPL240C, strain hsp82, stronger effect = lower value 1.01 | S. cerevisiae deletion strains, locus YPL241C, strain CIN2, stronger effect = lower value 1.02 | S. cerevisiae deletion strains, locus YPL256C, strain CLN2, stronger effect = lower value 0.931 | S. cerevisiae deletion strains, locus YPR119W, strain clb2, stronger effect = lower value 1 | S. cerevisiae deletion strains, locus YPR141C, strain kar3, stronger effect = lower value 1.02 | S. cerevisiae deletion strains, locus YPR163C, strain tif3, stronger effect = lower value 1.03 | S. cerevisiae deletion strains, locus YPR167C, strain met16, stronger effect = lower value 1.01 | S. cerevisiae deletion strains, strain wtn01, stronger effect = lower value 0.995 | S. cerevisiae strains, strain wild type, stronger effect = lower value 0.967
